Gal4-VP16 FLuc – Gal4-VP16 reporter inhibition counter-screen; Drosophila S2 Gal4-VP16 UAS-luciferase, luminescence, 20 h; Potency, µM (doses to about 53.6 µM), inactives show at the top dose activity, negative = inhibition, most hits filed as inhibitors; actives 3.5% (n = 310,000);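 also: Gal4-VP16 expression switched on by copper sulfate through the metallothionein promoter; nearly all actives have a fitted effect of over 50% in size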
ALDH1A1 inh – inhibitors of human aldehyde dehydrogenase 1A1 | Purified ALDH1A1, NADH fluorescence, propionaldehyde substrate | actives 7.3% (n = 220,000) | Potency, µM (doses to about 75.3 µM), without a hit: top-dose activity, negative = inhibition, hits mostly inhibitors | AID 1030; active = well fitted inhibition curve with a large enough effect, not every such curve was filed as active; inconclusive = small, poorly fitted or top-dose-only effect, or another doubt; inactive = no such curve, though single readings can be large or run the other way;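 also: plate controls were no enzyme wells and a reference inhibitor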
Sfp PPTase inh – blocks B. subtilis Sfp PPTase activity. Potency, µM, for inactives: largest response in the series, negative = inhibition, hits mostly inhibitors. actives 3.5% (n = 310,000). Biochemical Sfp PPTase activity, qHTS. AID 1490. Q9F4F7;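 also: the enzyme is Sfp with the accession as filed and its product quenches rhodamine fluorescence; 0% = enzyme reaction without inhibitor and -100% = no enzyme wells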
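After 15 min at room temperature with compound, 15 nM Sfp received 5 uM rhodamine-CoA plus 12.5 uM BHQ-2-ybbR (50 mM Hepes pH 7.6, 10 mM MgCl2). Rate came from the fluorescence difference over 30 min, ex 525/em 598 nm.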
PLK1 PBD inh – blocks phosphopeptide binding to human PLK1 polo-box domain. Potency, µM, for inactives: max response, negative = inhibition, usual class: inhibitors. actives 2.8% (n = 360,000). P53350. Plk1 PBD binding of FITC phosphopeptide, fluorescence polarization; also: series mostly up to about 57 µM; nearly all actives have a fitted effect of over 65% in size
Target sequence (P53350 whole entry, looked up, the tested form may be a part): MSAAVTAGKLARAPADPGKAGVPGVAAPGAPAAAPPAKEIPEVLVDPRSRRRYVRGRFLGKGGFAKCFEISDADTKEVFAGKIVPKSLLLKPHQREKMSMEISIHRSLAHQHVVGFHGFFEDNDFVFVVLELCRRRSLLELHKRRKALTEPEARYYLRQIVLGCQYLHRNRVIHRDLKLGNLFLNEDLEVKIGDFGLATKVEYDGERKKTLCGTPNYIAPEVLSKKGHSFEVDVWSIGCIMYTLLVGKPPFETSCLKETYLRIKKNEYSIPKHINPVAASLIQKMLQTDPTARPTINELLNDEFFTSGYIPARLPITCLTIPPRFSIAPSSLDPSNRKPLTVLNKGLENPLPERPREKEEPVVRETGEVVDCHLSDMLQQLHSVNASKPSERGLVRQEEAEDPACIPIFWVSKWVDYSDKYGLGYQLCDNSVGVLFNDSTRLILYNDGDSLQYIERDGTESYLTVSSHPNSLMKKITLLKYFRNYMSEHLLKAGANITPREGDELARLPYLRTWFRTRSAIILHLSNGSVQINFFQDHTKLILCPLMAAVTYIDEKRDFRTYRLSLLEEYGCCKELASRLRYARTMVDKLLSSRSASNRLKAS
RORgamma inh – inhibitors of mouse ROR gamma transcriptional activity | actives 5.4% (n = 310,000) | Drosophila S2 Gal4-RORgamma UAS-luciferase reporter, 20 h | Potency, µM (doses to about 53.6 µM), for the others: top-dose activity change, negative = inhibition, hits mostly inhibitors; also: nearly all actives have a fitted effect of over 60% in size
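Luminescence from a UAS-regulated Photinus luciferase reporter in stably transfected Drosophila Schneider cells is measured; decreased signal marks ROR gamma inhibition. Fusion expression is induced by 700 uM copper sulfate for 20 hr.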
An asterisk follows results filed as active; ? = inconclusive; . = not tested or not shown; ! = repeats disagree; [ ] = remark or other dose. In the library only some 12% were active in any assay of this set; here they are far more common. Unless noted, calls follow the shape of the dose curve; as a rule, active = well fitted curve in the direction sought with a large enough effect; inconclusive = small, poorly fitted or top-dose-only effect, or another doubt; inactive = no such curve, though single readings can be large; an effect the other way counts as inactive or inconclusive. Unless noted, % is scaled to controls: 0 for no effect and ±100 for the full control effect; potency is read from the fitted curve at half-maximal effect.

SMILES	Gal4-VP16 FLuc	ALDH1A1 inh	Sfp PPTase inh	PLK1 PBD inh	RORgamma inh
CCOC(=O)c1c(NC(=O)C2C3CCC(O3)C2C(=O)O)sc(C)c1-c1ccc(F)cc1 (stereo not drawn)	-7%	1%	4%	-8%	?
CCCCn1c(N)c(N(CC(C)C)C(=O)c2cc3ccccc3cc2OC)c(=O)[nH]c1=O	.	.	.	-2%	.
COc1ccccc1C(=O)N/C(=C\c1cn(C)c2ccccc12)C(=O)NCCCN1CCOCC1	2%	.	-11%	-2%	-21%
N#CC1=C(N)SC(N)=C(C#N)C1c1cccc(Oc2ccccc2)c1	?	10µM*	28µM*	-28%	?
CCOC(=O)CNC(=O)CNC(=O)c1ccc(OC)cc1	-4%	-9%	17%	-9%	-2%
Cc1cccc(NC(=S)N=Nc2c(O)[nH]c3ccccc23)c1	3.5µM*	-3%	18%	-7%	1.4µM*
CCc1ccc2[nH]c(=O)c(C(c3nnnn3CCOC)N3CCN(c4ccccc4)CC3)cc2c1 (stereo not drawn)	2%	11µM*	32µM*	-8%	19%
O=C(O)CCc1ccc(-c2ccc(F)cc2)n1CC(=O)O	-4%	?	?	-17%	26%
C=CCn1c(CSCc2ccc(F)cc2)n[nH]c1=S	3.5µM*	.	-8%	-6%	3.2µM*
CC(C(=O)NC1CCCc2ccccc21)N1CCN(Cc2ccc3c(c2)OCO3)CC1 (stereo not drawn)	?	6.3µM*	9%	0%	12%
C(=C\c1nc2ccccc2[nH]1)/c1ccccc1	8.9µM*	?	-21%	-2%	7.1µM*
O=C1C=C(c2ccc(CO)cc2)C[C@@H](c2ccc(F)cc2)C1	.	.	.	-10%	.
Cc1ccc(NC(=O)CCNC(=O)N2CC(=O)Nc3ccccc32)cc1Cl	.	.	.	2%	.
NC(=O)c1ccc[n+]([C@@H]2OC(COP(=O)([O-])OP(=O)(O)OCC3OC(n4cnc5c(N)ncnc54)C(O)C3O)C(O)C2O)c1 (stereo partly drawn)	-3%	-3%	6%	.	-23%
Cc1cc(C(=O)N/N=C/c2cc(N=Nc3ccccc3)ccc2O)n[nH]1	11µM*	-10%	-14%	-5%	10µM*
COc1cc(C2Nc3cc(Cl)c(S(N)(=O)=O)cc3S(=O)(=O)N2)cc(OC)c1OC (stereo not drawn)	-1%	-7%	13%	-4%	-2%
O=S(=O)(NCc1ccco1)c1ccc2c(c1)Cc1ccccc1-2	8.9µM*	?	-82%	-29%	?
Cc1c(Cc2ccc3c(c2)OCO3)sc(NC(=O)C2CC2)c1C(N)=O	?	.	20µM*	3.8µM*	11%
NC(=O)C1CCN(c2ccc([N+](=O)[O-])cc2Cl)CC1	9%	20µM*	6%	-4%	13%
Cc1sc(NC(=O)C2=COCCO2)nc1-c1ccc(F)cc1	.	.	.	-15%	.
CCSc1nnc(N2C(=O)c3ccc(C(=O)c4ccc(C(=O)O)cc4)cc3C2=O)s1	-3%	.	26%	-11%	0%
O=C(N/N=C/c1cc([N+](=O)[O-])ccc1O)C12CC3CC(CC(C3)C1)C2	0.71µM*	0.89µM*	19%	-14%	?
Cn1c(=O)c2c(nc(SCCN3CCOCC3)n2Cc2cccc3ccccc23)n(C)c1=O	2%	22µM*	-2%	-8%	-14%
CCOC(=O)/C(=C\Nc1ccccc1C(F)(F)F)Sc1ncc(C(F)(F)F)cc1Cl	-5%	-15%	4%	-2%	-23%
COc1ccc(S(=O)(=O)NCCSCc2ccco2)cc1	-5%	2.8µM*	-25%	-15%	12%
SMILES	Gal4-VP16 FLuc	ALDH1A1 inh	Sfp PPTase inh	PLK1 PBD inh	RORgamma inh
CNc1nc(C23CC4CC(CC(C4)C2)C3)cs1	-25%	?	-25%	-7%	10µM*
O=C(CN1CCOCC1)Nc1nc2ccc(Cl)cc2s1	2%	.	9%	-6%	42%
CC(=O)c1cccc(NC(=O)CN2CCN(Cc3ccccc3)CC2)c1	-1%	.	56µM*	-4%	16%
CCOCCn1c(SCCCc2ccccc2)nc2c1c(=O)[nH]c(=O)n2C	-6%	-3%	6%	?	?
CCCCOC(OCCCC)[C@H](O)CSc1ccc2ccccc2c1	-12%[10 µM]	4%[13.5 µM]	15%	.	1%[10 µM]
Cc1nnc(SCc2cc(=O)[nH]c(=S)[nH]2)s1	7%	13µM*	20µM*	-5%	-23%
CCCNC(=O)N[C@H]1C=C[C@H](CC(=O)NC2CCCCC2)O[C@@H]1CO	.	.	.	-15%	.
CCn1c(=O)c2[nH]c(SC)nc2n(CC)c1=O	.	.	.	-6%	.
COc1ccc(C(=O)CSC(=S)N2CCCCC2)cc1	.	.	.	0%	.
O=C(Nc1nc(-c2ccccn2)cs1)c1ncc(Cl)c(Cl)c1Cl	10µM*	1%	-9%	-9%	6.3µM*
O=C(/C=C/c1ccco1)NC(=S)Nc1ccccc1	3.2µM*	.	-16%	-26%	7.1µM*
c1ccc2c(c1)N1CCN=C1N2CCN1CCCCC1	1%	?	5%	-16%	-11%
O=c1c(-c2ccco2)[n+]([O-])c2ccccc2n1OCc1ccccc1	10%	22µM*	?	?	-1%
COc1ccccc1CNC(=O)C1CCN(C(=O)c2sccc2-n2cccc2)CC1	-7%	.	18%	-7%	1%
CC(C)C[C@H](NC(=O)c1[nH]cnc1C(=O)N[C@@H](Cc1ccccc1)C(=O)OCc1ccccc1)C(=O)OCc1ccccc1	11µM*	.	17%	-11%	11µM*
CCOc1cc(C(=O)OCC(=O)c2c(N)n(C)c(=O)n(C)c2=O)cc(OCC)c1OCC	1%	12%	-4%	2%	-17%
Cc1ccc2nc(Cl)c(CNCc3ccccc3)cc2c1	-11%	5%	12%	24µM*	?
COC(=O)[C@@H]1C[C@H]1[C@@H](NC(=O)Oc1ccc(F)cc1)c1ccccc1	-5%	7.9µM*	9%	.	29%
CCN(CC)CCCn1c(=S)[nH]c2ccccc2c1=O	-3%	-7%	-14%	-3%	?
CCN(CC(=O)Nc1ccc(NC(C)=O)cc1)C(=O)C1CC1	.	.	.	-8%	.
CC(C)C[C@H](N)c1nnc(S(=O)(=O)Cc2ccc(F)cc2)o1	14µM*	1.6µM*	14µM*	?	0%
O=S(=O)(NCC(O)COCc1ccco1)c1cccs1 (stereo not drawn)	7%	7.9µM*	45µM*	-25%	12%

Screens: PubChem BioAssay, National Center for Advancing Translational Sciences (NCATS)
